From PubChem BioAssay (EPA / NIEHS)
Results filed as inconclusive are left out. Calls of active or inactive are those of the source. The calls were made as follows: active = hit-call score of the fitted dose curve at least 0.9, where 1 is the maximum; inconclusive = response in the unintended direction; inactive = score below 0.9.

The molecules below were run against guinea pig Opioid, Kappa 1 Receptor (OpiateK), OPRK1 (gene 100135587) (UniProt P41144) (assay: NVS_GPCR_gOpiateK: NovaScreen (NVS) G Protein-Coupled Receptor Assay for guinea pig Opioid, Kappa 1 Receptor (OpiateK) (AID 2283252);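 also: radioligand displacement from kappa opioid receptor in guinea pig cerebellar membranes; active means reduced radioligand binding relative to DMSO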).
Sequence of guinea pig Opioid, Kappa 1 Receptor (OpiateK), OPRK1 (gene 100135587) (P41144 whole entry, looked up): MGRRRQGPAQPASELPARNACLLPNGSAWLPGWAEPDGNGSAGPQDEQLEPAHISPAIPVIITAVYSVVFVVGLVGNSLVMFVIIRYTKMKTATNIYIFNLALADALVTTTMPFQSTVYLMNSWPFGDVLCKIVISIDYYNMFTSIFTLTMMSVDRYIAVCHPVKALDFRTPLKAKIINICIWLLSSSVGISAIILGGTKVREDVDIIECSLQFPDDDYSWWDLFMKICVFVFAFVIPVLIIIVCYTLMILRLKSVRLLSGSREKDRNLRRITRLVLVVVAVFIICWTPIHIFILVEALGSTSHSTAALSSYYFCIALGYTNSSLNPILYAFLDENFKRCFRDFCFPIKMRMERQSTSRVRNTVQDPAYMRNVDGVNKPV
In short: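 Guinea pig cerebellar membranes, radioligand displacement with filter-based scintillation counting, 2 h after dosing. Primary screen single concentration 25 uM in duplicate; actives retested in concentration series; loss of binding fitted versus DMSO.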

| Structure (SMILES) | AC50 | outcome |
| --- | --- | --- |
| CCOC(=O)C1=NN(c2ccc(Cl)cc2Cl)C(C)(C(=O)OCC)C1 (centres undefined) | 14.3 µM (active) | – |
| CC1=CC=C(C(C)C)CC1 | – | inactive |
| COC(OC)(C(=O)c1ccccc1)c1ccccc1 | 13.6 µM (active) | – |
| CC(C)[N+](C)(CCOC(=O)C1c2ccccc2Oc2ccccc21)C(C)C | 11.1 µM (active) | – |

What follows are molecules tested against human Adenosine A1 Receptor (AdoRA1), ADORA1 (gene 134) (UniProt P30542) (assay: NVS_GPCR_hAdoRA1: NovaScreen (NVS) G Protein-Coupled Receptor Assay for human Adenosine A1 Receptor (AdoRA1) (AID 2283254)).
Sequence of human Adenosine A1 Receptor (AdoRA1), ADORA1 (gene 134) (P30542 whole entry, looked up): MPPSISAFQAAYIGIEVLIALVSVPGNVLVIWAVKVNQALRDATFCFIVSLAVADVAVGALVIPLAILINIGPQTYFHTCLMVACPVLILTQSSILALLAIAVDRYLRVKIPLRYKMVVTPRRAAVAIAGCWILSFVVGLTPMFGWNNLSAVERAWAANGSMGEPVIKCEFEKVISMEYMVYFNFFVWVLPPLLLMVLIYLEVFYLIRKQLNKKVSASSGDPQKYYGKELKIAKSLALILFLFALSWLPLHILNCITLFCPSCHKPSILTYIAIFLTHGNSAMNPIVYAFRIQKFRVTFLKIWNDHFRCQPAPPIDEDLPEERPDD
Method: NVS_GPCR_hAdoRA1 is a biochemical, single-readout assay that uses extracted gene-proteins from Human cortical membranes in a tissue-based cell-free assay. Measurements were taken 1 hour after chemical dosing in a 96-well plate.NVS_GPCR_hAdoRA1 is one of one assay component(s) measured or calculated from the NVS_GPCR_hAdoRA1 assay. It is designed to make measurements of radioligand binding, a form of binding reporter, as detected with scintillation counting signals by Filter-based radiodetection technology.Data from the assay component NVS_GPCR_hAdoRA1 was analyzed into 1 assay endpoint. This assay endpoint, NVS_GPCR_hAdoRA1, was analyzed in the positive analysis fitting direction relative to DMSO as the negative control and baseline of activity. Using a type of binding reporter, loss-of-signal activity can be used to understand changes in the binding as they relate to the gene ADORA1. Furthermore, this assay endpoint can be referred to as a primary readout, because the performed assay has only produced 1 assay endpoint. To generalize the intended target to other relatable targets, this assay endpoint is annotated to the gpcr intended target family, where the subfamily is rhodopsin-like receptor.
Binding assays used specific radioligands (tritiated, iodinated) with non-radioactive competitive displacement ligands in agonist or antagonist protocols (as indicated) and various reference compounds and inhibitors to titrate specific binding to receptors and transporters. Most enzyme assays (CYPs, kinases, phosphatases, proteases, HDACs) used recombinant protein and specific substrates (fluorescence mostly, some colorimetric and radioactive) and inhibitors, followed by a biochemical separation of substrate and product. All assays for the biochemical HTS were initially run in duplicate at a single concentration (10 uM for CYP450 assays and 25 uM for all others). […] Each assay was run with positive and negative controls, and concurrent controls on every plate. […]

| Structure (SMILES) | AC50 | outcome |
| --- | --- | --- |
| Nc1nc(N)nc(-c2ccccc2)n1 | 6.11 µM (active) | – |
| CCCCCCCCCCCCCc1ccccc1 | – | inactive |
| Oc1ccc(/C=C/c2cc(O)cc(O)c2)cc1 | – | inactive |

These molecules were tested against human Adenosine A2a Receptor (AdoRA2a), ADORA2A (gene 135) (UniProt P29274) (assay: NVS_GPCR_hAdoRA2a: NovaScreen (NVS) G Protein-Coupled Receptor Assay for human Adenosine A2a Receptor (AdoRA2a) (AID 2283256)).
Sequence of human Adenosine A2a Receptor (AdoRA2a), ADORA2A (gene 135) (P29274 whole entry, looked up): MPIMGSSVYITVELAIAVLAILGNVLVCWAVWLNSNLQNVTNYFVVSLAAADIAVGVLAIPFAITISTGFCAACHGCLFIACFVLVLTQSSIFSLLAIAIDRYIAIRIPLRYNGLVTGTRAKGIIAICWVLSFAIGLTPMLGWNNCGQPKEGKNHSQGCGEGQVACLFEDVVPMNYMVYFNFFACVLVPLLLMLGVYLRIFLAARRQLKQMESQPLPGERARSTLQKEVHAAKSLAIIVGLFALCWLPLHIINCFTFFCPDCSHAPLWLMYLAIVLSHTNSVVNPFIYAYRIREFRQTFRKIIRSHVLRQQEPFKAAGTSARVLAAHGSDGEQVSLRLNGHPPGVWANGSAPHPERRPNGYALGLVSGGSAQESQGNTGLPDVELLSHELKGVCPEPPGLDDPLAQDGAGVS
In short: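 Cell-free radioligand binding on membranes from HEK293 expressing the receptor; competitive displacement read 1.5 h after dosing by filter-based scintillation counting. Primary screen in duplicate at 25 uM; actives followed in concentration series, with DMSO as baseline.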

| Structure (SMILES) | outcome | AC50 |
| --- | --- | --- |
| Cc1c[nH]c(=O)[nH]c1=O | inactive | – |
| c1ccc(-c2nc3ccccc3[nH]2)cc1 | inactive | – |
| Cn1ccnc1 | inactive | – |
| Nc1nc(N)nc(-c2ccccc2)n1 | – | 3.01 µM (active) |
| Oc1ccc(/C=C/c2cc(O)cc(O)c2)cc1 | – | 17.9 µM (active) |

What follows are molecules tested against D(1A) dopamine receptor (Homo sapiens) (UniProt P21728) (assay: NVS_GPCR_hDRD1: NovaScreen (NVS) G Protein-Coupled Receptor Assay for human Dopamine Receptor D1 (DRD1) (AID 2283269)).
Sequence of D(1A) dopamine receptor (Homo sapiens) (P21728 whole entry, looked up): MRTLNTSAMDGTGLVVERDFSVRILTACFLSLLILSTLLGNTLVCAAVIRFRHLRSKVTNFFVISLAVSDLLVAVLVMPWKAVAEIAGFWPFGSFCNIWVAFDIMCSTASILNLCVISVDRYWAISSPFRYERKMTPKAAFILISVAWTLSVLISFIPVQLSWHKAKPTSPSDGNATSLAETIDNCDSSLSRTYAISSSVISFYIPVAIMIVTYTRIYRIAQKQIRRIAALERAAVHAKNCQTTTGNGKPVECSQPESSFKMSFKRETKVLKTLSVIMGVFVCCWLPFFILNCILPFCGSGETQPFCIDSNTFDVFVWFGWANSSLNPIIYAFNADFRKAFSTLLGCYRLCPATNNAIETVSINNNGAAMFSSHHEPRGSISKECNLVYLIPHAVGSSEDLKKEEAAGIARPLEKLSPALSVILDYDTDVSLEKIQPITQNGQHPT
In short: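 Extracted HEK293 DRD1 is incubated 1 h with compound and a tritiated or iodinated radioligand, then filtered and counted. Screening runs 25 uM in duplicate with on-plate positive and negative controls.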

| Structure (SMILES) | outcome | AC50 |
| --- | --- | --- |
| C=C(C)C(=O)OCCCCCCCCCCCC | inactive | – |
| Cc1cc(C)n(CO)n1 | inactive | – |
| Cc1cc(C)c(C=O)c(C)c1 | inactive | – |
| CCC(C)C(=O)OC (centres undefined) | – | 18.1 µM (active) |
| CC(c1cc(C(C)(C)C)cc(C(C)(C)C)c1O)c1cc(C(C)(C)C)cc(C(C)(C)C)c1O | inactive | – |
| CC/C=C\C/C=C\C/C=C\CCCCCCCC(=O)OC | – | 14 µM (active) |
| [Cl][Sc]([Cl])[Cl] | inactive | – |
| CCCCCCCCCCCCCc1ccccc1 | inactive | – |
| COC(=O)C=Cc1ccccc1 | inactive | – |
| CC(C)CCOCc1ccccc1 | inactive | – |
| Oc1ccc(/C=C/c2cc(O)cc(O)c2)cc1 | – | 25 µM (active) |

What follows are molecules tested against Muscarinic acetylcholine receptor M2 (Homo sapiens) (UniProt P08172) (assay: NVS_GPCR_hM2: NovaScreen (NVS) G Protein-Coupled Receptor Assay for human Muscarinic, M2 Receptor (AID 2283273)).
Sequence of Muscarinic acetylcholine receptor M2 (Homo sapiens) (P08172 whole entry, looked up): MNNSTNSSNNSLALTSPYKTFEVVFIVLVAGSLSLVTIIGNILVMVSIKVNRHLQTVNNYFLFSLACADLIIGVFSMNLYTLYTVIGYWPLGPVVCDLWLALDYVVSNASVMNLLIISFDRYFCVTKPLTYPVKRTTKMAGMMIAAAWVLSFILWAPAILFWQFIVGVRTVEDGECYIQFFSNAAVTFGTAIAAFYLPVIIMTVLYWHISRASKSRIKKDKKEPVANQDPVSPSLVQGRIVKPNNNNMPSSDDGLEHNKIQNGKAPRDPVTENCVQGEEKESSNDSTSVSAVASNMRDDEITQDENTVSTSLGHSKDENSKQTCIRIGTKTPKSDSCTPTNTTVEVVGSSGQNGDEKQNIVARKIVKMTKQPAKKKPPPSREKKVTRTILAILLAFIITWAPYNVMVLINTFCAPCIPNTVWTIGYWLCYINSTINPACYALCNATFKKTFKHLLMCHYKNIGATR
In short: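 Radioligand displacement on human M2 receptor membranes from CHO cells, 1 h incubation, filtration with scintillation counting. Primary screen in duplicate at 25 uM; actives retested in concentration series; loss of signal fitted versus DMSO.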

| Structure (SMILES) | outcome | AC50 |
| --- | --- | --- |
| Cc1c(O)cccc1O | inactive | – |
| CC(C)[N+](C)(CCOC(=O)C1c2ccccc2Oc2ccccc21)C(C)C | – | 0.00229 µM (active) |
| CCCCCCCCC(CO)CCCCCC (centres undefined) | inactive | – |

What follows are molecules tested against human Neurokinin, NK2 Receptor, TACR2 (gene 6865) (UniProt P21452) (assay: NVS_GPCR_hNK2: NovaScreen (NVS) G Protein-Coupled Receptor Assay for human Neurokinin, NK2 Receptor (AID 2283278);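 also: actives reduce bound radioligand signal relative to DMSO baseline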).
Sequence of human Neurokinin, NK2 Receptor, TACR2 (gene 6865) (P21452 whole entry, looked up): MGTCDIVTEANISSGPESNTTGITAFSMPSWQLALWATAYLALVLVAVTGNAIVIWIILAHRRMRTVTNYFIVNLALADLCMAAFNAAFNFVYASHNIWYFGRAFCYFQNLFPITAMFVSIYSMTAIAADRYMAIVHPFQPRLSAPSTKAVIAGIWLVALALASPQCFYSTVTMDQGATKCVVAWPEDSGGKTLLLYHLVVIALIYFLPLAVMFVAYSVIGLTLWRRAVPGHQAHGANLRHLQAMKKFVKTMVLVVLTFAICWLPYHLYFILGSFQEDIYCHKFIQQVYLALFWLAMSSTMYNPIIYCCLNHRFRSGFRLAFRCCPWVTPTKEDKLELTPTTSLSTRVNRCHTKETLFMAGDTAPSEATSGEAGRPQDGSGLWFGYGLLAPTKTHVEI
In short: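 Test chemicals displace a radioligand from receptor prepared from CHO cells in a cell-free format, read after 4 hours by scintillation counting on filters. Screening starts at 25 uM in duplicate, and active chemicals then go to concentration series.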

| Structure (SMILES) | AC50 | outcome |
| --- | --- | --- |
| c1ccc2sc(SSN3CCOCC3)nc2c1 | 3.65 µM (active) | – |
| CCOC(=O)/C=C\C(=O)OCC | – | inactive |
| [Cl][Sc]([Cl])[Cl] | – | inactive |
| CC(C)[N+](C)(CCOC(=O)C1c2ccccc2Oc2ccccc21)C(C)C | 17.7 µM (active) | – |
| Oc1ccc(/C=C/c2cc(O)cc(O)c2)cc1 | 0.835 µM (active) | – |

These molecules were tested against human Thromboxane A2 Receptor (TXA2), TBXA2R (gene 6915) (UniProt P21731) (assay: NVS_GPCR_hTXA2: NovaScreen (NVS) G Protein-Coupled Receptor Assay for human Thromboxane A2 Receptor (TXA2) (AID 2283282);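 also: actives reduce bound radioligand signal relative to DMSO baseline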).
Sequence of human Thromboxane A2 Receptor (TXA2), TBXA2R (gene 6915) (P21731 whole entry, looked up): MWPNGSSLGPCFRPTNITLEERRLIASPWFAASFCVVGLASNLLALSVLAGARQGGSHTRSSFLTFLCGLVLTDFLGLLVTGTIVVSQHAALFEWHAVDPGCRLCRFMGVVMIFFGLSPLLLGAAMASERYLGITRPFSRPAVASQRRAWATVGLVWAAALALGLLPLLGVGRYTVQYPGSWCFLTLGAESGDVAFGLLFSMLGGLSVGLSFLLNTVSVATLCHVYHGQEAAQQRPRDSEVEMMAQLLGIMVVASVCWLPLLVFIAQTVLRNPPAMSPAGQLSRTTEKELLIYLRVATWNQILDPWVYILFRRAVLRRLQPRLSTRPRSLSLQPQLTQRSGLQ
In short: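 Cell-free radioligand binding on membrane protein from human platelets; radioligand displacement read by filter-based scintillation counting after 1 h. Primary screen in duplicate at 25 uM, actives then run in concentration series; loss of signal versus DMSO.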

| Structure (SMILES) | outcome | AC50 |
| --- | --- | --- |
| CCCCCCC=O | inactive | – |
| CC(C)=NNC(N)=S | inactive | – |
| CCCCC1C(=O)N(c2ccccc2)N(c2ccccc2)C1=O | inactive | – |
| CCOC(=O)/C=C\C(=O)OCC | inactive | – |
| c1ccc(-c2nc3ccccc3[nH]2)cc1 | – | 7.64 µM (active) |
| CCOC(=O)C1=NN(c2ccc(Cl)cc2Cl)C(C)(C(=O)OCC)C1 (centres undefined) | inactive | – |
| CC/C=C\C/C=C\C/C=C\CCCCCCCC(=O)OC | – | 2.66 µM (active) |
| Clc1cccnc1 | inactive | – |
| Oc1ccc(/C=C/c2cc(O)cc(O)c2)cc1 | inactive | – |
| Fc1ccc(Br)cc1 | inactive | – |
| Oc1c(Cl)cc(Cl)c(Cl)c1Cl | inactive | – |
| CCc1cccc(C)c1N(C(=O)CS(=O)(=O)O)C(C)COC (centres undefined) | inactive | – |
| CCC(C)c1ccccc1 (centres undefined) | – | 2.46 µM (active) |
